Lassa entry inh – qHTS for Inhibitors of binding or entry into cells for Lassa Virus; 1.2% of 300,000 active; Potency, µM (series often up to 37.9 µM), actives largely listed as inhibitors; Lassa virus pseudotype entry inhibition, cell reporter; calls by dose curve; tested in HEK293 cells; also: nearly all actives have a fitted effect of over 50% in size
FMDV inh – High Throughput Screening for Foot and Mouth Disease Virus Antivirals | FMDV antiviral cell-based qHTS | Potency, µM (titrated, usually from 57.9 µM), actives largely listed as inhibitors | 1.2% of 410,000 active | AID 1159524, 2015; calls by dose curve; tested in HEK293T cells; also: read-out not given here; nearly all actives have a fitted effect of over 45% in size
HCV inhibitor – qHTS Assay for Inhibitors of Hepatitis C Virus (HCV). Potency, µM (doses to about 41.8 µM), most hits filed as inhibitors. 3.4% of 340,000 active. Huh7.5.1 HCVcc-Cre infection, luciferase reporter, 44 h; active = well fitted inhibition curve with a large enough effect; inconclusive = small, poorly fitted or top-dose-only effect, or another doubt; inactive = no such curve, though single readings can be large or run the other way
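A cell-based infection assay in which seeded cells (1,000 per well) receive test compound after 4 h, are inoculated with HCVcc-Cre at approximately 0.5 moi, and are incubated 44 h before luminescence detection.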
HCMV inh – qHTS Assay for inhibitors of the human cytomegalovirus (HCMV) | activity change, negative = inhibition, % at 57.5 µM | AID 1259415, 2018 | 4.5% of 410,000 active | HFF cells, HCMV-luciferase reporter, 72 h; active compounds read low; in the data active = activity change below about -60%; inconclusive = no clear call, values can overlap the other calls; inactive = above about -39%
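Two-dose cell screen: HFF monolayers treated with compounds and infected with luciferase-expressing HCMV at 1 PFU/cell, 72 h at 37C, then lysed for luciferase measurement.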
MARV entry inh – qHTS for inhibitors of binding or entry into cells for Marburg Virus; 1.8% of 300,000 active; Potency, µM (series often up to 37.8 µM), usual class: inhibitors; Marburg virus pseudotyped entry inhibition, cell reporter; calls by dose curve; tested in HEK293 cells
Numbers stand for hits; - = inactive; ? = inconclusive; . = no result given; + = active, no number. Shown are actives, neighbours in structure and some others; about 7.9% of the full set was active somewhere.

SMILES | Lassa entry inh | FMDV inh | HCV inhibitor | HCMV inh | MARV entry inh
CCOC(=O)c1ccc(N2C(=O)C[C@@H](Sc3nnc(C)s3)C2=O)cc1 | . | . | . | . | -
COc1ccc2cc(CN(Cc3cccs3)Cc3nnnn3Cc3ccccc3)c(=O)[nH]c2c1 | ? | - | - | -99 | -
Cc1ccccc1Oc1nc2c(C)cccn2c(=O)c1/C=C(\C#N)C(=O)Nc1c(C)n(C)n(-c2ccccc2)c1=O | ? | 31.6µM | - | - | ?
COc1ccc(CNS(=O)(=O)c2ccc3c(c2)CCN3C(=O)C2CC2)cc1 | - | - | - | -62 | -
CC(=O)c1ccc(F)c(-c2cc(C)cc3c2OC(CNC(=O)C(C)n2nc(C)cc2C)C3)c1 (stereo not drawn) | . | - | . | . | .
O=C(CCn1c(=O)[nH]c2ccccc21)NCC1Cc2cc(Cl)cc(-c3ccncc3)c2O1 (stereo not drawn) | . | - | . | . | .
COc1ccc(-c2cncnc2N)cc1OC | . | ? | . | - | .
Cc1sc2ncnc(N3CCN(Cc4ccccc4)CC3)c2c1-c1ccccc1 | ? | 28.2µM | ? | - | -
O=C(NCCC1=CCCCC1)c1ccc(Cl)c(S(=O)(=O)N2CCOCC2)c1 | - | ? | ? | -66 | -
CCOc1ccc(NC(=O)CSC2=C(C#N)[C@H](c3ccc4c(c3)OCO4)CC(=O)N2)cc1 | . | . | . | . | -
Cc1ccc(/C=N/NC(=O)CSc2nc3ccccc3c(=O)n2-c2ccccc2)s1 | - | - | - | - | -
CC(C)Oc1ccc(C(=O)N(Cc2ccc(N(C)C)cc2)Cc2ccco2)cc1 | ? | - | . | - | -
CC1=CC2C(C(O)CC3(C)C2CC(C)C32OCOC23COCO3)C2(C)C/C(=C\O)C(=O)C=C12 (stereo not drawn) | ? | 40µM | ? | -99 | 7.9µM
Cc1ccc(NC2=CC(=O)C(=O)c3ccccc32)c(C)c1 | . | ? | ? | -96.3 | .
C[C@]12CCCCC3=CC(=O)C=C[C@@]31OCC2 | . | . | . | - | .
Fc1cc(F)c(-c2nc3ccccc3nc2-c2ccccc2)c(F)c1 | . | . | . | - | .
CC1(C)C2CC=C(CN3CCC(O)CC3)C1C2 (stereo not drawn) | - | - | - | - | -
COc1ccc(OC)c(C=C2CCc3ccccc3C2=O)c1 | . | - | . | -95.9 | .
COc1cc(OC)cc(-c2sc3ccc(OC)cc3c2C#CC2(N)CCCCC2)c1 | . | - | - | - | .
COc1ccc(CNc2ncnc3cc(Cl)ccc23)cc1OC | ? | ? | ? | -70 | ?
CCOC(=O)c1cc(-c2ccc(C)cc2)n(CCCC(=O)Nc2cc(C)ccc2C)c1 | - | - | . | + | .
CCC(=N[C@H](CC)CO)C1=C(O)CC(C)(C)CC1=O | . | . | . | . | -
CC(C)(C)c1cc(/C=N/NC(=O)Cc2nc3ccccc3[nH]2)cc(C(C)(C)C)c1O | - | - | - | -79 | -
COc1cc(-c2cc(C(=O)Nc3c(Cl)cc(Cl)cc3Cl)c3ccccc3n2)cc(OC)c1OC | ? | ? | 10µM | - | ?
CCOc1ccc2nc3cc(N=Nc4ccc(N)nc4N)ccc3c(N)c2c1 | - | - | 11.2µM | . | -
SMILES | Lassa entry inh | FMDV inh | HCV inhibitor | HCMV inh | MARV entry inh
CS(=O)(=O)N1CCN(c2ccc(NC(=O)c3cc4ccccc4o3)cc2)CC1 | . | - | - | - | .
CN(Cc1ccccc1)C1=CC(=[N+]2CCCCC2)CC(C)(C)C1 | . | ? | 2.82µM | -77.0 | .
CC(C)(C)C1CCC(=NNC(=S)NCc2ccccc2)CC1 (stereo not drawn) | ? | - | - | -62 | -
CCCCN(C)C(=O)c1ccc2c(c1)N(Cc1cccc(Cl)c1)C(=O)c1ccccc1S2=O (stereo not drawn) | ? | - | . | -81 | .
O=[N+]([O-])c1ccc(Sc2nnnn2-c2ccccc2)c(Cl)c1 | - | ? | - | -73.1 | -
O=C(NC(C(=O)N/N=C/c1ccccn1)c1n[nH]c(=O)c2ccccc12)c1ccccc1 (stereo not drawn) | - | - | - | - | -
COc1ccc(Cl)cc1N1CC(c2nc3ccccc3[nH]2)CC1=O (stereo not drawn) | . | - | - | -98.9 | .
COC(=O)c1cc2cc(Cl)ccc2nc1SC | - | - | ? | - | -
CCCN(CCC)C(=O)C1CCCN(S(=O)(=O)c2ccc3c(c2)oc(=O)n3C)C1 (stereo not drawn) | - | - | - | - | -
O=C(Nc1cc(S(=O)(=O)N2CCOCC2)ccc1N1CCOCC1)c1cc2c(s1)CCC2 | ? | - | - | ? | -
Cc1cc(O)c(C(C)C)cc1NC(=O)Nc1ccc([N+](=O)[O-])cc1 | ? | - | ? | - | ?
CC(=O)Nc1cccc(C(=O)OC(C)C(=O)Nc2ccc(S(=O)(=O)N3CCCC3)cc2)c1 (stereo not drawn) | . | - | ? | - | .
O=C(Nc1ccc(N2CCN(C(=O)c3ccccc3)CC2)cc1)c1ccc(Br)o1 | - | - | ? | - | ?
CN(C)[C@H]1CC[C@@]23CCCN2C(=O)CCC[C@H]3[C@H]1Cc1ccccc1 | . | . | . | - | .
COC(=O)c1sc(S(=O)(=O)N2CCCCC2C)c(C(=O)OC)c1C (stereo not drawn) | . | - | - | - | .
COC(=O)c1c(C)[nH]c2ccccc12 | . | . | . | - | .
Cc1ccc(CN2CCN(C3CCOCC3)CC2CCO)cc1 (stereo not drawn) | ? | - | - | - | -
CC(=O)N1c2ccc(S(=O)(=O)N3CCC(C(=O)NCc4ccc(C)cc4)CC3)cc2CC1C (stereo not drawn) | - | - | ? | ? | -
Cc1cc(C)c(C(=O)NC2CCCc3c2cnn3-c2cccc(C)c2C)o1 (stereo not drawn) | ? | - | ? | -74 | ?
CCc1cc(C(=O)OC)c(NC(=O)CCCC(=O)O)s1 | - | - | - | - | -
COc1cccc(CN2CC(C(=O)NC3CCCCCC3)CCC2=O)c1 (stereo not drawn) | - | - | - | - | -
Cc1ccc(C(=O)Sc2cccccc2=O)cc1 | ? | - | - | -99 | ?
Cc1ccc(C(=O)N2CCCCC2)cc1S(=O)(=O)N1CCCC1 | . | - | - | - | .
CCN(CC)S(=O)(=O)c1ccc(NC(=O)COc2c(OC)cccc2OC)cc1 | - | 31.6µM | ? | - | -
CCCCc1cc(=O)oc2cc(O)ccc12 | - | - | - | -104 | -
SMILES | Lassa entry inh | FMDV inh | HCV inhibitor | HCMV inh | MARV entry inh
CCc1ccccc1OCC(=O)Nc1cc(S(=O)(=O)N2CCOCC2)ccc1N1CCCCC1 | ? | - | 11µM | - | ?
O=C(Nc1cccc(Cl)c1)Nc1ccc(Br)cc1F | ? | - | ? | -69 | ?
Cc1ccc(-c2cc(NC(=O)c3ccccc3Cl)on2)cc1 | - | - | . | - | -
O=C(Nc1ccc(OC(F)(F)F)cc1)C1CCN(S(=O)(=O)c2cccs2)CC1 | - | ? | . | -88 | -
O=C(NCC1CCCCC1)c1cc2ccccc2cc1O | ? | - | 12.6µM | -75.0 | ?
Cc1ccnc(NC(=O)c2ccccc2NC(=O)c2ccc(Cl)cc2Cl)c1 | . | - | 10µM | - | .
Cc1ccccc1NC(=O)c1nc(S(C)(=O)=O)ncc1Cl | . | ? | ? | -99 | .
COc1ccc(-n2cc(C(=O)N(CCN(C)C)Cc3ccccc3)c3ccccc3c2=O)cc1 | - | - | . | - | .
CCC(C)C(=O)Nc1nc(C)c(-c2csc(Nc3ccc(Cl)cc3)n2)s1 (stereo not drawn) | . | - | - | -90 | .
COc1cccc(C(=O)/C=C/Nc2ccc(S(=O)(=O)Nc3cccc(C(C)=O)c3)cc2)c1 | ? | - | ? | - | ?
